From PubChem BioAssay (EPA / NIEHS)
The source made the active and inactive calls. How the source made its calls: active means hit-call score of the fitted dose curve at least 0.9, where 1 is the maximum; inactive means score below 0.9.

target: Estrogen receptor (Homo sapiens) (UniProt P03372); experiment: OT_ERa_GFPERaERE_0480: Odyssey Thera (OT) 8-hour HeLa Transcription Induction Assay for Estrogen Receptor (AID 2283381)
Method: OT_ERa_GFPERaERE_0480 is a cell-based, single-readout assay that uses HeLa, a human cervix cell line, with measurements taken at 8 hours after chemical dosing in a 384-well plate.OT_ERa_GFPERaERE_0480 is one of one assay component(s) measured or calculated from the OT_ERa_GFPERaERE_0480 assay. It is designed to make measurements of fluorescent protein induction, a form of inducible reporter, as detected with optical microscopy: fluorescence microscopy signals by Microscopy technology.Data from the assay component OT_ERa_GFPERaERE_0480 was analyzed into 1 assay endpoint. This assay endpoint, OT_ERa_EREGFP_0480, was analyzed in the positive analysis fitting direction relative to DMSO as the negative control and baseline of activity. Using a type of inducible reporter, measures of receptor for gain-of-signal activity can be used to understand the reporter gene at the pathway-level as they relate to the gene ESR1. Furthermore, this assay endpoint can be referred to as a primary readout, because the performed assay has only produced 1 assay endpoint. To generalize the intended target to other relatable targets, this assay endpoint is annotated to the nuclear receptor intended target family, where the subfamily is steroidal.
All assay endpoints are quantified using high content image analysis algorithms.

Estrogen receptor (Homo sapiens), sequence (P03372 whole entry, looked up): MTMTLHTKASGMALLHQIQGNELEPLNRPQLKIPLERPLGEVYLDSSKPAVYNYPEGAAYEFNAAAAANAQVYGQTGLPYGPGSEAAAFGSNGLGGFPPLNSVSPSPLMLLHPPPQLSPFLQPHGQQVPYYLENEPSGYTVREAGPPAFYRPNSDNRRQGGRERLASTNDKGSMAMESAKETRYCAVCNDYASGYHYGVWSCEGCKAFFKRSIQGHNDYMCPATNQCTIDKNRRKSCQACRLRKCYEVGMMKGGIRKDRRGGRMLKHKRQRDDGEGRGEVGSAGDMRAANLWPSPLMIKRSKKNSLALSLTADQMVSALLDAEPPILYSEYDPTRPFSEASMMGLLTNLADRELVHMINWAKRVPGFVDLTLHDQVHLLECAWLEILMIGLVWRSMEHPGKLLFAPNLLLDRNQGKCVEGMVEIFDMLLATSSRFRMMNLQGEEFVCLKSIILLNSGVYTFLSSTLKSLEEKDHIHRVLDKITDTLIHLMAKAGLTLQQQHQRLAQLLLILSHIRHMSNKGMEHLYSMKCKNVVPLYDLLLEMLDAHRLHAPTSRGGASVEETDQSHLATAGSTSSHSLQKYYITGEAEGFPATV

Row | SMILES | outcome | AC50
1 | CC1(C)C(=O)N(Cl)C(=O)N1Cl | inactive | 
2 | O=C(O)c1cccc(C(=O)O)c1 | inactive | 
3 | c1ccc2c(c1)-c1cccc3c1c-2cc1ccccc13 | inactive | 
4 | Cc1nccn1-c1ccc(Sc2cccc(C3(C(N)=O)CCOCC3)c2)cc1 |  | 17.4 µM (active)
5 | CC(C)C(=O)Nc1ccc([N+](=O)[O-])c(C(F)(F)F)c1 | inactive | 
6 | NC(=O)N1c2ccccc2C=Cc2ccccc21 | inactive | 
7 | O=C(O)[C@H](O)[C@@H](O)C(=O)O | inactive | 
8 | CC(C)c1nnc2ccc(-c3ocnc3-c3cc(F)ccc3F)cn12 | inactive | 
9 | CCCCCCCC1CCC(=O)O1 (stereo not given) | inactive | 
10 | CCn1nc(C)c2c1C(=O)NCC(c1ccc(O)cc1)=N2 | inactive | 
11 | CCCCOC(=O)c1ccccc1 | inactive | 
12 | Nc1ccn([C@@H]2O[C@H](CO)[C@@H](O)[C@@H]2O)c(=O)n1 | inactive | 
13 | CCCCCCCCCC | inactive | 
14 | CC[C@H](C)C(=O)O[C@H]1C[C@H](O)C=C2C=C[C@H](C)[C@H](CC[C@@H](O)C[C@@H](O)CC(=O)O)[C@H]21 | inactive | 
15 | COS(C)(=O)=O | inactive | 
16 | O=c1[nH]cnc2c1ncn2[C@H]1CC[C@@H](CO)O1 | inactive | 
17 | NC(N)=O | inactive | 
18 | CCc1ccc(O)c(C(C)(C)C)c1 | inactive | 
19 | OC[C@H]1O[C@@](CO)(O[C@H]2O[C@H](CO)[C@@H](O)[C@H](O)[C@H]2O)[C@@H](O)[C@@H]1O | inactive | 
20 | COc1cc(C(C)C)c2c(c1)S(=O)(=O)N(COc1cc(=O)n3cccc(OCCN4CCCCC4)c3n1)C2=O |  | 23.2 µM (active)

Row | SMILES | outcome | AC50
21 | OCCNCCO | inactive | 
22 | OC(CCl)CCl | inactive | 
23 | CC(C)CCCCCCOC(=O)C1CCCCC1C(=O)OCCCCCCC(C)C (stereo not given) | inactive | 
24 | CCCCCCCCN(C)C | inactive | 
25 | CCCCCOC(C)=O | inactive | 
26 | C=CN1CCCC1=O | inactive | 
27 | CCCC(CCC)C(=O)O | inactive | 
28 | Cn1cc[nH]c1=S | inactive | 
29 | c1ccc2ncccc2c1 | inactive | 
30 | CCN(CC)C(=S)SSC(=S)N(CC)CC |  | 92.5 µM (active)
31 | C[C@]12C=CC(=O)C=C1CC[C@H]1[C@@H]3C[C@@H](O)[C@](O)(C(=O)CO)[C@@]3(C)C[C@H](O)[C@@]12F | inactive | 
32 | OCC(CO)(CO)CO | inactive | 
33 | NNC(=O)c1ccncc1 | inactive | 
34 | O=C(O)c1ccc2c(c1)nc(C(=O)NC1CCN(C3CC3)CC1)n2Cc1cc(-c2ccc(Cl)s2)on1 | inactive | 
35 | CCCCCCCCCCCCCCCCOS(=O)(=O)O | inactive | 
36 | CCCCC(CC)C(=O)OCCOCCOCCOC(=O)C(CC)CCCC (stereo not given) | inactive | 
37 | OC(Cn1cncn1)(Cn1cncn1)c1ccc(F)cc1F | inactive | 
38 | OCCOCCOCCO | inactive | 
39 | C[C@@H](Oc1ccc(CNC(=O)c2cccnc2Oc2ccc3c(c2)OCO3)c(F)c1)C(=O)O | inactive | 
40 | O=C(O)c1cccc(C[C@@H]2COc3ccc(OCc4nc5cc(F)ccc5s4)cc3[C@@H]2O)c1 | inactive | 
